Bioassay records: PubChem BioAssay, several laboratories
This is a sample that favours compounds with a hit; in the whole collection about 22% have one here.
Measles CPE – protection of cells from measles virus; AID 841; protection (pct of control), % at 4 µM; 1.5% of 140,000 active; Measles virus-infected cells, CPE protection, absorbance; in the data active means protection mostly above about 24%, no sharp cut-off; inactive means mostly below about 26%
CYP2C9 inhib – inhibitors of human CYP2C9 | AID 777 | inhibition, % at 5 µM | 20% of 96,000 active | CYP2C9 Supersomes, luciferin-H conversion, luminescence;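 active means blocking of liver enzyme CYP2C9 beyond about 50% at 5 µM, limit read from the data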
Target sequence (P11712 whole entry, looked up): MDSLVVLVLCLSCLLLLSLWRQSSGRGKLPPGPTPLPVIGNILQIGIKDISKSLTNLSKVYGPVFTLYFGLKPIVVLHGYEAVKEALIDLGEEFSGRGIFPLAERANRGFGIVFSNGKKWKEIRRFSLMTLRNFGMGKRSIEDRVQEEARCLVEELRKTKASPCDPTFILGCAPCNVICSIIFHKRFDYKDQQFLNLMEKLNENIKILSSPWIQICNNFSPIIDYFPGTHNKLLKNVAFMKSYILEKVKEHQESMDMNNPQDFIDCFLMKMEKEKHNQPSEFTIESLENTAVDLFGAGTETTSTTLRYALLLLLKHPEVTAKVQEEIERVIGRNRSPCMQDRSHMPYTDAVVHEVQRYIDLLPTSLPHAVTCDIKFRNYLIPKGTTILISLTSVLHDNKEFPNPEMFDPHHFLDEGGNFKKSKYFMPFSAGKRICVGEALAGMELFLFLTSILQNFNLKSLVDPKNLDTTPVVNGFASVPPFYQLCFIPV
CYP2C9 act – activators of human CYP2C9; P11712; recombinant CYP2C9, luciferin-H conversion, luminescence; hits give high values; factor 1 = untreated enzyme, 0 = blocked; activation factor at 5 µM; 1.4% of 96,000 active; AID 1024;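 active means activation factor of 2 or more for CYP2C9 at a 5 µM dose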;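 further: 0 = sulfaphenazole-blocked wells and 1 = vehicle-only wells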
CYP2C19 act – increases human CYP2C19 enzyme activity | P33261 | recombinant CYP2C19, luciferin-H EGE luminescence; hits give high values; 0 = fully inhibited enzyme, 1 = untreated enzyme | activation factor at 5 µM | 96,000 tested, under 10 active | AID 1025;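 active means activation factor of at least 2 at 5 µM in the primary screen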;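 further: 0 = wells with 2.5 mM tranylcypromine and 1 = vehicle-only wells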
CYP2C19 inh – human CYP2C19 inhibition; P33261; CYP2C19 Supersomes, luciferin-H EGE luminescence, 30 min; inhibition, % at 5 µM; 21% of 96,000 active;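 active means CYP2C19 inhibition above a set limit at 5 µM in the primary screen, cut at about 50% in these data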;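 further: plate controls were negative control wells for no effect and 2.5 mM tranylcypromine positive control for full effect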
An asterisk follows results filed as active; x = not tested or not shown.

SMILES	Measles CPE	CYP2C9 inhib	CYP2C9 act	CYP2C19 act	CYP2C19 inh
O=C(NC(=S)NC1CCSC1=O)c1cccs1 (configuration not stated)	3	x	x	x	x
COc1ccc(CCNc2ccc(C)cc2)cc1	20	45	0.5	0.2	85*
Cc1csc2ncc(C(=O)NCc3ccccn3)c(=O)n12	30	x	x	x	x
CCCCN(C)CCCNC(=O)CN1C(=O)CSc2ccc(S(=O)(=O)N3CCOCC3)cc21	4	x	x	x	x
COCCn1c(-c2cc(OC)c(OC)c(OC)c2)nc2nc3ccccc3nc21	x	9	0.9	1.1	-7
COc1ccc(-c2nnn(CC(=O)N(CC(=O)NC3CCCC3)c3cccc(C)c3)n2)cc1OC	18	42	0.6	0.6	36
CCN1CCN(Cc2nc(N)nc(Nc3ccc(C)c(C)c3)n2)CC1	11	-19	1.2	1.1	-14
COc1ccc(N(Cc2cc3ccccc3[nH]c2=O)C(=O)C2CCCO2)cc1 (configuration not stated)	16	10	0.9	0.9	10
CCN(C(=O)c1cc2cc(OC)ccc2oc1=O)c1cccc(C)c1	4	51*	0.5	0.4	56*
CCCn1nnnc1NCc1ccccc1OCc1cccs1	14	42	0.6	0.8	24
CCOC(=O)Nc1ccc2c(c1)Sc1ccccc1N2C(=O)CCN1CCOCC1	11	37	0.6	0.4	60*
O=C(c1ccc(C(=O)N2CCCc3ccccc32)nc1)N1CCCc2ccccc21	x	11	0.9	0.9	12
O=C(CSCC(=O)N1CCOCC1)Nc1nc(-c2ccc3c(c2)OCO3)cs1	13	46	0.5	0.7	35
COc1ccc(-c2csc(NC(=O)c3cc(-c4cccs4)nc4ccccc34)n2)c(OC)c1	10	x	x	x	x
CCS(=O)(=O)NC(C)C(c1cccs1)N1CCN(c2ccc(F)cc2)CC1 (configuration not stated)	9	19	0.8	0.6	36
Cc1ccc(-c2nn(-c3ccccc3)cc2CN(Cc2ccccc2)C(=O)c2ccco2)o1	12	70*	0.3	0.7	26
CCOC(=O)c1c(C)nn(Cc2ccccc2)c1N	25	40	0.6	0.9	8
N#CCn1nnc(-c2ccc3c(c2)OCO3)n1	14	21	0.8	0.3	67*
O=C1CC(c2ccccc2)Cc2nc3ncnn3cc21 (configuration not stated)	15	7	0.9	0	99*
CC1(C)CC(=O)C=C(NCCN2CCN(C(=O)Nc3ccc(Cl)cc3)CC2)C1	5	-9	1.1	0.9	7
CCOc1ccc(CSC(=N)N)cc1[N+](=O)[O-]	19	17	0.8	0.9	9
COc1cccc(C2=CC(c3ccc(N(C)C)cc3)n3ncnc3N2)c1 (configuration not stated)	4	53*	0.5	0.7	30
CCOC(=O)Cc1csc(NC(=O)c2ccoc2C)n1	37	74*	0.3	0.1	93*
C#CCOc1c(Cl)cc(/C=N/NC(N)=S)cc1OCC	12	x	x	x	x
COc1ccc(S(=O)(=O)N(C)CC(=O)NCCC2=CCCCC2)cc1OC	5	-11	1.1	0.2	82*
SMILES	Measles CPE	CYP2C9 inhib	CYP2C9 act	CYP2C19 act	CYP2C19 inh
CCOC(=O)Cc1csc(NC(=S)NC(=O)c2ccc(C)cc2)n1	10	x	x	x	x
COC(=O)c1ccccc1NC(=O)CSc1nc(NC(=O)c2ccccc2)c2c(C)c(C)oc2n1	26	87*	0.1	0.3	69*
C=CCn1c(SCC(=O)Nc2cccc(C(=O)OC)c2)nnc1C(C)NC(=O)c1cccs1 (configuration not stated)	5	82*	0.2	0.3	71*
Cc1ccc(S(=O)(=O)NCC(=O)Nc2ccc(C(F)(F)F)cc2)cc1	9	9	0.9	0.8	24
COC(=O)CSc1nnc(-c2cccc(NC(=O)c3ccc(C)cc3)c2)n1C	2	76*	0.2	0.6	39
Cc1cc(O)c(/C=N/Nc2ccccc2)c(=O)o1	5	45	0.6	0.8	20
CN(C)CCSc1nnc2sc3ccccc3n12	8	-26	1.3	1.1	-7
COc1ccc(N(CC(=O)N2CCN(c3ccccc3)CC2)S(=O)(=O)c2c(C)noc2C)cc1	41*	14	0.9	0.4	65*
O=C(Nc1ccc(F)cc1)NC1(C(=O)NCc2cccs2)CCCCC1	14	22	0.8	0.5	47
CCOC(=O)c1cccc(NS(=O)(=O)c2c(C)[nH]c(=O)[nH]c2=O)c1	9	20	0.8	0.9	9
COc1cccc(N=c2oc3c(C)ncc(CO)c3cc2C(=O)Nc2ccccc2OC)c1	13	77*	0.2	0.8	22
CCn1c2ccccc2c2cc(C3N=C(N)Nc4nc5ccccc5n43)ccc21 (configuration not stated)	x	-7	1.1	0.9	7
COC(=O)C1=C(C)Nc2nnnn2C1c1ccc(Cl)cc1Cl (configuration not stated)	11	43	0.6	0.4	56*
Cc1ccccc1N1CCN(C(=O)c2ccc(Oc3ccc(C(F)(F)F)cn3)cc2)CC1	19	76*	0.2	0.8	19
C/C(=N\Nc1nc(-c2ccccc2)cs1)c1cccs1	12	x	x	x	x
CC(Sc1ncnc2ccccc12)C(=O)Nc1ccc2c(c1)OCCO2 (configuration not stated)	14	x	x	x	x
CCc1cc2c(=O)n(Cc3ccco3)c(SCc3c(C)noc3C)nc2s1	9	90*	0.1	0.5	51*
Cc1cc(C)c(S(=O)(=O)Nc2cccc3nsnc23)c(C)c1	17	83*	0.2	0.5	49
COc1ccc(-c2cc(C(=O)NCc3ccccc3)no2)cc1OC	7	10	0.9	0.9	14
Cc1noc(C)c1S(=O)(=O)Nc1ccc(C(=O)N2CCN(c3ccc(Cl)cc3)CC2)cc1	34	3	1	1	1
CCCOc1ccc(C(=O)NC(=S)Nc2nc(C)c(C(=O)N(C)C)s2)cc1	5	43	0.6	0.4	63*
O=C(CCCOc1ccccc1)Nc1nncs1	5	83*	0.2	0	97*
CCOC(=O)C1=C(N)OC2=C(C(=O)CC(C)(C)C2)C1c1ccoc1 (configuration not stated)	24	67*	0.3	0.4	64*
COc1ccc(C(=O)c2c(C(F)(F)F)oc3c2C(=O)c2ccccc2C3=O)cc1OC	10	43	0.6	0.3	67*
Cc1cccc(Cc2c(C)nc3c(C(=O)NCc4ccco4)cnn3c2C)c1	14	56*	0.4	0.5	50*
Cc1noc(C)c1C(=O)NCc1cccs1	44*	0	1	0.9	11
Cc1cc(C)cc(N(CC(=O)NCCSc2ccccn2)S(=O)(=O)c2ccccc2)c1	5	64*	0.4	0.5	49
Cc1ccc(C)c(N2CCN(C(=O)CC3Sc4ccccc4NC3=O)CC2)c1 (configuration not stated)	12	51*	0.5	0.3	71*
CC(C)(C)NCC(O)COCc1ccc(Cl)cc1 (configuration not stated)	13	0	1	0.9	14
